# Screening data: PubChem BioAssay, The Scripps Research Institute Molecular Screening Center
# SRC2 inh – inhibition of GAL4-SRC2 driven luciferase reporter, primary screen, SRC2 inhibitor project, cell-based, luminescence; HEK293 GAL4-SRC2 luciferase reporter; hit rate 0.17% among 370,000; Nuclear receptor coactivator 2 (Homo sapiens), Q15596; inhibition, % at 9 µM; AID 651957, 2012;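 active = inhibition above the mean inhibition of all tested compounds plus 3 SD, set per campaign, cut at about 52% in these data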;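 note: 0% = DMSO treated cells and 100% = cells given Gossypol at 36 µM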
# SRC1 inh – SRC1 coactivator transcriptional activity inhibitors, primary screen, cell-based, luminescence; HEK293 GAL4-SRC1 luciferase reporter; inhibition, % at 3.6 µM; hit rate 0.12% among 360,000;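 active = inhibition above the campaign mean plus 3 SD, with each screening campaign given its own cutoff, cut at about 60% in these data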;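 note: 0% = DMSO treated cells and 100% = gossypol at 36 µM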
# SRC3 inh – SRC3 coactivator transcriptional activity inhibitors, primary screen, cell-based, luminescence; Nuclear receptor coactivator 3 (Homo sapiens), Q9Y6Q9; HEK293 GAL4-SRC3 luciferase reporter; hit rate 0.17% among 360,000; inhibition, % at 3.6 µM;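 active = inhibition above a per-campaign cutoff, the mean of all compounds plus 3 SD, cut at about 60% in these data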;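 note: 0% = DMSO-treated cells and 100% = gossypol-treated cells at 36 µM; higher means less SRC3-driven luciferase light from the GAL4 reporter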
# LRH-1 inv ag – LRH-1 (NR5A2) inverse agonists, primary screen, cell-based, luminescence, HEK293T, StAR-luciferase reporter. Nuclear receptor subfamily 5 group A member 2 (Homo sapiens), O00482. LRH-1 transfected, 24 h. inhibition, % at 3.6 µM. hit rate 0.13% among 360,000;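 active = inhibition above the mean inhibition of all tested compounds plus 3 SD, cut at about 73% in these data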;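 note: 0% = DMSO wells and 100% = reporter-only cells lacking LRH-1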
# Target sequence (O00482 whole entry, looked up): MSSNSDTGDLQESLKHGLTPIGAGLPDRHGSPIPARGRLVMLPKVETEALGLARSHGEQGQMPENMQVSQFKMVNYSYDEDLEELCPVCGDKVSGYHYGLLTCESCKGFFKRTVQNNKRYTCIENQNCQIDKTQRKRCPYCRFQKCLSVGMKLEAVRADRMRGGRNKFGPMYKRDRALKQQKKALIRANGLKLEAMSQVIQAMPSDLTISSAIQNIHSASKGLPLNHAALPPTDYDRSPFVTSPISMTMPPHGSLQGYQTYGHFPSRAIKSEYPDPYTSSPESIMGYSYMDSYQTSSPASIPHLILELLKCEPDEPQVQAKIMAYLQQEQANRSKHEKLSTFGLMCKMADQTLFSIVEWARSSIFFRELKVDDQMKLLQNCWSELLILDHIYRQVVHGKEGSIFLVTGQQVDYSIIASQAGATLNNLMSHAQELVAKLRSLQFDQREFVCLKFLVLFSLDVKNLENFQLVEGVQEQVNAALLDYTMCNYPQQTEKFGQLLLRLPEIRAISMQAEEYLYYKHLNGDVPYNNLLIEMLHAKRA
# COUP-TFII inh – NR2F2 transcriptional activity inhibitors, primary screen, cell-based, luciferase reporter, HEK293T, luminescence | hit rate 0.7% among 370,000 | inhibition, % at 8.6 µM | HEK293T NGFI-A luciferase reporter;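 active = inhibition above a per-plate cutoff, mean inhibition of test wells between control levels plus 3 SD, cut at about 38% in these data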;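 note: cells cotransfected with COUP-TFII expression vector driving the NGFI-A reporter; 0% = median of COUP-TF2 test wells and 100% = reporter-only cells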
# VP16 Luc counter – Gal4-VP16 luciferase reporter inhibitors, counter-screen for COUP-TFII antagonist project, cell-based, luminescence, HEK293. AID 687007, 2013. inhibition, % at 8.5 µM. hit rate 25% among 2,500. shares compounds with COUP-TFII inh; in the data active = inhibition above about 13%
# COUP-TFII conf – NR2F2 transcriptional activity inhibitors, confirmation, cell-based, luciferase reporter, HEK293, triplicate; HEK293 NGFI-A luciferase reporter, luminescence; inhibition, % at 8.5 µM; hit rate 45% among 2,500; AID 687008, 2013; shares compounds with COUP-TFII inh;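 active = mean inhibition over three repeats above a set limit taken from the earlier primary screen, cut at about 38% in these data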;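 note: 100% = cells given the luciferase reporter alone without the COUP-TF2 vector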
# * hit, by the source's call; / = not tested or not shown. In the library only some 0.81% were active in any assay of this set; here they are far more common.
SMILES,SRC2 inh,SRC1 inh,SRC3 inh,LRH-1 inv ag,COUP-TFII inh,VP16 Luc counter,COUP-TFII conf
COC(=O)c1cc2c(c3c4cc(OC)ccc4n(S(=O)(=O)c4ccc(C)cc4)c13)C(=O)N(Cc1ccccc1)C2,2,/,/,/,8,/,/
CC(=O)C(C(C)=O)c1c(Cl)c(O)c(O)c2c(C(=O)c3ccccc3)coc12,30,10,7,54,68*,14*,60*
COc1ccc(CN2CC(=O)N(c3cc(Cl)ccc3OC)C2=S)cc1OC,-11,14,-16,-23,-7,/,/
COc1ccc(C(=O)Nc2cccc(S(=O)(=O)N(C)C)c2)cc1S(=O)(=O)N1CCOCC1,7,16,23,21,-7,/,/
O=C(OC12CCCN(C1)/C(=C/c1ccncc1)C2)c1ccc(F)cc1 (stereo not drawn),27,/,/,/,24,/,/
O=C1C(Cl)=C(Nc2ccc3cn[nH]c3c2)C(=O)c2ccccc21,88*,-27,-13,19,41*,-18,-46
Cc1c(C(C)C)c(=O)n(-c2ccc(S(=O)(=O)NC3CCCCC3)cc2)n1C,7,21,28,44,62*,-1,39*
COc1cccc(CN2C(=O)C(C)N(C(=O)c3c(F)cccc3F)c3ccccc32)c1 (stereo not drawn),5,8,22,-6,50*,8,19
Cc1ccccc1C(=O)N1CCC(C(=O)Nc2ccc(C)c(S(=O)(=O)N3CCCCC3)c2)CC1,16,-1,20,11,42*,-6,13
COc1ccc(CN(C)C(=O)c2ccc(OCC(=O)Nc3cccc(C(F)(F)F)c3)c(OC)c2)cc1,31,31,39,37,64*,-2,48*
CC(Oc1ccc(F)cc1)C(=O)Nc1ccccc1C(=O)N1CCCCC1 (stereo not drawn),19,2,13,-17,31,/,/
O=C(O)c1ccc(N/N=C/c2ccc(C(F)(F)F)cc2)cc1,14,-12,31,-28,23,/,/
N/C(=N\OC(=O)c1ccc(Cl)cc1Cl)c1ccccn1,46,-33,15,-29,37,/,/
CCN(c1ccc(NC(=O)c2ccc(N3CCCC3=O)cc2)cc1)C(C)C,27,4,23,24,49*,-9,18
C/C(=C\CNc1ncnc2nc[nH]c12)CO,16,-4,13,15,-5,/,/
CCc1nnc(N/N=C/c2c(C)[nH]c3ccccc23)n1N,4,9,6,27,53*,-1,-1
Cc1nc(C)c(-c2csc(Nc3ccc(Cl)cn3)n2)s1,-1,-5,-16,2,32,/,/
CCC(=O)N1CCN(c2ccc(NC(=O)c3cc4ccccc4o3)cc2Cl)CC1,25,22,25,10,44*,-16,36
Cc1sc2ncnc(NC3CCN(Cc4ccccc4)CC3)c2c1C,35,27,30,37,56*,5,52*
CCNC(=O)CSc1nnc(-c2cc(-c3ccc(Cl)cc3)nc3ccccc23)o1,12,1,3,-4,5,/,/
CN(C)S(=O)(=O)c1ccc(C(=O)NC2CCCc3ccccc32)cc1 (stereo not drawn),-7,-5,14,8,63*,-3,-2
O=C(Nc1ccc(N2CCCCCC2)cc1)c1ccccc1Cl,-117,-126,-87,-129,-46,/,/
Cc1cc(NCc2ccccn2)nc2ccccc12,-15,-5,14,-36,3,/,/
Cc1ccc(C(=O)O/N=C(\N)c2ccccn2)c(Cl)c1,77*,36,57,50,78*,20*,47*
Cc1ccc2sc(C)cc(=O)c2c1,0,-22,-13,-28,0,/,/
CN=C1S/C(=C\c2cc(C)n(-c3ccccc3F)c2C)C(=O)N1C,-1,30,48,16,50*,-68,30
CCN(CC)S(=O)(=O)c1ccc(C(=O)Nc2ccc(Cc3ccncc3)cc2)cc1,3,11,21,26,51*,9,56*
